# Test results from PubChem BioAssay (NCATS).
# Results filed as inconclusive are left out. Where a call stands in place of a potency, no number is given. Calls of active or inactive are those of the source. The call rests on the fitted dose curve; in most records, active means well fitted curve in the direction sought with a large enough effect; inconclusive means small, poorly fitted or top-dose-only effect, or another doubt; inactive means no such curve, though single readings can be large; an effect the other way counts as inactive or inconclusive.
# Key:
# [1] = Viability counterscreen for antagonist of constitutive androstane receptor (CAR) against the NCATS DSHEA and TCM libraries (AID 1794837);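 further: compound exposure lasted 24 h before viability reading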
# In short: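 Viability was measured by CellTiter-Fluor fluorescence (405/540 nm, 1 hr) in HepG2-CYP2B6-hCAR cells. Cells were co-treated 24 hr with 48 uM CITCO (final), antagonist mode, and test substances.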
# [2] = target: Nuclear receptor subfamily 1 group I member 3 (Homo sapiens) (UniProt Q14994); assay: Primary qHTS for agonist of constitutive androstane receptor (CAR) against the NCATS DSHEA and TCM libraries (AID 1794839);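 further: HepG2 cells expressing human CAR with a CYP2B6 reporter plus PK11195 antagonist; luciferase reporter luminescence read with ONE-Glo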
# In short: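 Agonist mode in presence of hCAR antagonist PK11195 (0.75 µM final): test substances, 24 h, 37 °C, on HepG2-CYP2B6-hCAR cells. Same-well readouts: fluorescence viability, then ONE-Glo luminescence; CITCO as reference agonist.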
# [3] = target: Metallo-beta-lactamase type 2 (Klebsiella pneumoniae) (UniProt C7C422); assay: qHTS to identify inhibitors of the New Delhi Metallo-beta-lactamase (NDM): assay validation screen against the NCATS LOPAC Collection (AID 1794843); further: series mostly up to about 38 µM
# In short: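 Absorbance at 485 nm from nitrocefin turnover (50 uM solution added), read at plateau, gives the read-out. Compounds in DMSO were incubated first with 2 nM final NDM-1 in pH 7.0 HEPES buffer containing 1 uM ZnSO4 and 0.01% Tween20.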
# [4] = target: Glutathione peroxidase 1 (Homo sapiens) (UniProt P07203); assay: Primary qHTS Assay for Inhibitors of Recombinant Selenoprotein Glutathione Peroxidase 1 (GPX1) (AID 1845191); further: nearly all actives have a fitted effect of over 65% in size
# In short: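 GR-coupled assay: compounds preincubated 30 min at room temperature with GPX1, then reaction started with CHP; final 10 nM GPX1, 1 mM GSH, 0.5 mM CHP, 0.5 mM NADPH, 100 nM GR, 0.01% BSA, pH 7.5 Tris buffer. NADPH fluorescence (340/450 nm) read at 0 and 15 min.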
# [5] = target: Phospholipid hydroperoxide glutathione peroxidase GPX4 (Homo sapiens) (UniProt P36969); assay: Primary qHTS Assay for Inhibitors of Recombinant Selenoprotein Glutathione Peroxidase 4 (GPX4) (AID 1845192); further: nearly all actives have a fitted effect of over 65% in size
# In short: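 GR-coupled assay: recombinant GPX4 preincubated 30 min with compound at room temperature; final 200 nM GPX4, 1 mM GSH, 0.5 mM cumene hydroperoxide, 0.5 mM NADPH, 100 nM GR, 0.01% BSA, pH 7.5 Tris. NADPH fluorescence (340/450 nm) read at 0 and 15 min.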
# [6] = Primary fluorescence-based thiol-reactive (MSTI) qHTS assay for identification of artifact compounds. (AID 1845221);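 further: series mostly up to about 54 µM; thiol-reactive compounds lower the probe fluorescence signal; nearly all actives have a fitted effect of over 65% in size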
# In short: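 Thiol-reactive compounds detected by quenching of 4 uM MSTI fluorescence (525/598 nm) after 1 h room-temperature dark incubation in PBS pH 7.4, 2% DMSO. qHTS titration; percent inhibition Hill-fitted against Acetyl-MSTI/MSTI controls.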
# [7] = system: Nanoluciferase (engineered Oplophorus gracilirostris luciferase); assay: Primary Nanoluciferase (NLuc) qHTS assay for identification of artifact compounds. (AID 1845222);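 further: NLuc secreted into diluted conditioned medium of S16 cells; series mostly up to about 54 µM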
# In short: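 S16 cell supernatant NLuc, 1:55; cpds qHTS; 15 min RT dark; Nano-Glo substrate 1:100, 5 min; luminescence; Hill fit of % inhibition.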
# [8] = Primary redox qHTS assay for identification of artifact compounds. (AID 1845223)
# In short: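 Amplex Red (25 uM) and HRP (250 mU/mL) in HBSS, with compounds for 15 min, then 250 uM DTT for 30 min, room temperature, dark. Fluorescence 525/598 nm read; normalized to DMSO and 10 uM DA3003; Hill fit.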
# [9] = Quantitative High-Throughput drug screen in 47 multiple myeloma cell lines against the NCATS MIPE library collection: FR4_PLB cell viability assay (AID 1918924; further: nearly all actives have a fitted effect of over 35% in size; further: potency means the concentration at half of the fitted maximal effect)
# In short: (§1)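 Inhibition of cell viability is measured here. Each line was plated at 500 cells per well, treated with MIPE 4.0 drugs, kept 48 hours at 37C, then assayed for ATP content by CellTiter-Glo luminescence.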
# [10] = Quantitative High-Throughput drug screen in 47 multiple myeloma cell lines against the NCATS MIPE library collection: EJM_DSMZ cell viability assay (AID 1918926; further: nearly all actives have a fitted effect of over 30% in size; further: potency means the concentration at half of the fitted maximal effect)
# In short: (§2)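 CellTiter-Glo ATP luminescence gave viability after 48 h compound treatment at 37C of 500 multiple myeloma cells per well. Normalisation used DMSO-only wells as 100% and media-only wells as 0% viability; primary qHTS of approved and investigational drugs.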
# [11] = Quantitative High-Throughput drug screen in 47 multiple myeloma cell lines against the NCATS MIPE library collection: AMO1_DSMZ cell viability assay (AID 1918927; further: nearly all actives have a fitted effect of over 30% in size; further: potency means the concentration at half of the fitted maximal effect)
# In short: as §2
# [12] = Quantitative High-Throughput drug screen in 47 multiple myeloma cell lines against the NCATS MIPE library collection: ARD_JJKsccE7 cell viability assay (AID 1918929; further: potency means the concentration at half of the fitted maximal effect)
# In short: as §2
# [13] = Quantitative High-Throughput drug screen in 47 multiple myeloma cell lines against the NCATS MIPE library collection: Karpas620_DSMZ cell viability assay (AID 1918959); further: nearly all actives have a fitted effect of over 30% in size; further: potency means the concentration at half of the fitted maximal effect
# In short: as §1
# [14] = Quantitative High-Throughput drug screen in 47 multiple myeloma cell lines against the NCATS MIPE library collection: Delta47_JCRB cell viability assay (AID 1918925; further: nearly all actives have a fitted effect of over 45% in size; further: potency means the concentration at half of the fitted maximal effect)
# In short: as §2
# [15] = target: Luciferin 4-monooxygenase (Photinus pyralis) (UniProt P08659); assay: Primary firefly luciferase (FLuc) qHTS assay for identification of artifact compounds. (AID 1845220); further: nearly all actives have a fitted effect of over 60% in size
# In short: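 Enzymatic FLuc inhibition assay: compounds pre-exposed to luciferin/ATP (10 uM each) for 15 min, then purified P. pyralis enzyme at 10 nM added. Read-out: luminescence at 5 min.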
# [16] = Quantitative High-Throughput drug screen in 47 multiple myeloma cell lines against the NCATS MIPE library collection: ARP1_JJKsccF8 cell viability assay (AID 1918928; further: nearly all actives have a fitted effect of over 40% in size; further: potency means the concentration at half of the fitted maximal effect)
# In short: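 ATP readout (CellTiter-Glo), 48 h drug incubation, 37 °C/5% CO2, 500 cells per well; normalisation to DMSO (100%) and media-only (0%) controls.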
# Sequence of Glutathione peroxidase 1 (Homo sapiens) (P07203 whole entry, looked up): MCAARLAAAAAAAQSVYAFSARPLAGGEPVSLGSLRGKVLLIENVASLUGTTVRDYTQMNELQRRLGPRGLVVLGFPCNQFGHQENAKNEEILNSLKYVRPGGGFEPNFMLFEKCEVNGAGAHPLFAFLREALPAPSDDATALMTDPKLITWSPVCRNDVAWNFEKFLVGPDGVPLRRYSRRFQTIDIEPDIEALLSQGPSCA
# Sequence of Phospholipid hydroperoxide glutathione peroxidase GPX4 (Homo sapiens) (P36969 whole entry, looked up): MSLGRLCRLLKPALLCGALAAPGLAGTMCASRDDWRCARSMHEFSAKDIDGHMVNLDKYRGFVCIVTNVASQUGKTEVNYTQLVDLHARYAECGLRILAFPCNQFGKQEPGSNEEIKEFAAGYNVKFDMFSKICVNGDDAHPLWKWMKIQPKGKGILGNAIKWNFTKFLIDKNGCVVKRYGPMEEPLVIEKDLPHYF
# Sequence of Metallo-beta-lactamase type 2 (Klebsiella pneumoniae) (C7C422 whole entry, looked up): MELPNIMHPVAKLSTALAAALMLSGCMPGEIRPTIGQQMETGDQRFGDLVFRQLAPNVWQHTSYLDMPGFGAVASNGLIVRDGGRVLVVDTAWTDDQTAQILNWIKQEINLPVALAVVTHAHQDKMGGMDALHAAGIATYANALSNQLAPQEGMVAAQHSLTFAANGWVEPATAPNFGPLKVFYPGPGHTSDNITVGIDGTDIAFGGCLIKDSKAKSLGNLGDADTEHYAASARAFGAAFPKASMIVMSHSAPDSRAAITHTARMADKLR
# Sequence of Nuclear receptor subfamily 1 group I member 3 (Homo sapiens) (Q14994 whole entry, looked up): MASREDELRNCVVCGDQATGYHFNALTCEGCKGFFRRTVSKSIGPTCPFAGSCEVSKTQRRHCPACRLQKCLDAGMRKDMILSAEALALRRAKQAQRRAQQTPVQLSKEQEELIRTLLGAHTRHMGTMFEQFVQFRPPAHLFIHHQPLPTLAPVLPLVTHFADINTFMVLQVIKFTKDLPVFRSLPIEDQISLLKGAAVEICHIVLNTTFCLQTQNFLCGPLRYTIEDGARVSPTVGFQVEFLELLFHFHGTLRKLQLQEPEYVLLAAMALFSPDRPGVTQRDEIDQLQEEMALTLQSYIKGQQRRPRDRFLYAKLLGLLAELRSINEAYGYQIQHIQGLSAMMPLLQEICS
compound,measurement,setting,value
OC[C@H]1O[C@@H](OCCc2ccc(O)cc2)[C@H](O)[C@@H](O)[C@H]1O,outcome,[1],inactive
same,outcome,[2],inactive
C=CCc1cccc(C=NNC(=O)CN2CCN(Cc3ccccc3)CC2)c1O,outcome,[3],inactive
CC[C@H](CC#N)OC(=O)N[C@@H](C)c1cccc(NC(=O)Nc2ccc(-c3cnco3)c(OC)c2)c1,Potency,[4],inactive
same,Potency,[5],inactive
same,Potency,[6],inactive
same,Potency,[7],inactive
same,outcome,[8],inactive
same,Potency,[9],1.48 µM (active)
same,Potency,[10],11.8 µM (active)
same,Potency,[11],0.418 µM (active)
same,Potency,[12],14.8 µM (active)
same,Potency,[13],18.7 µM (active)
CNC1CCC(N(Cc2cccc(-c3ccncc3)c2)C(=O)c2sc3ccccc3c2Cl)CC1 (stereo not drawn),Potency,[4],inactive
same,Potency,[5],inactive
same,Potency,[6],inactive
same,Potency,[7],inactive
same,Potency,[9],20.9 µM (active)
same,Potency,[14],7.43 µM (active)
same,Potency,[11],18.7 µM (active)
same,Potency,[13],16.6 µM (active)
Cc1c(C(=O)Nc2ccc(N3C[C@@H](C)O[C@@H](C)C3)nc2)cccc1-c1ccc(OC(F)(F)F)cc1,Potency,[4],inactive
same,Potency,[5],inactive
same,Potency,[15],inactive
same,Potency,[6],inactive
same,Potency,[7],inactive
same,outcome,[8],inactive
same,Potency,[11],2.96 µM (active)
same,Potency,[12],0.935 µM (active)
same,Potency,[13],8.33 µM (active)
COc1nccc(-c2c(-c3ccc(F)cc3)ncn2C2CCC(O)CC2)n1 (stereo not drawn),Potency,[4],inactive
same,Potency,[5],inactive
same,Potency,[15],inactive
same,Potency,[6],inactive
same,Potency,[7],inactive
same,Potency,[12],0.0083 µM (active)
same,Potency,[13],inactive
C[C@@H](N)c1ccc(C(=O)Nc2ccnc3[nH]ccc23)cc1,Potency,[4],inactive
same,Potency,[5],inactive
same,Potency,[6],inactive
same,Potency,[7],inactive
same,outcome,[8],inactive
same,Potency,[9],26.4 µM (active)
same,Potency,[14],26.4 µM (active)
same,Potency,[10],23.5 µM (active)
same,Potency,[11],23.5 µM (active)
same,Potency,[12],26.4 µM (active)
N#CC1(c2cccc(C(=O)Nc3cc(Oc4ccc5nc(NC(=O)C6CC6)sc5n4)ccc3F)c2Cl)CC1,Potency,[4],inactive
same,Potency,[5],inactive
same,Potency,[6],inactive
same,Potency,[7],inactive
same,outcome,[8],inactive
same,Potency,[9],10.5 µM (active)
same,Potency,[14],inactive
same,Potency,[10],20.9 µM (active)
same,Potency,[16],9.35 µM (active)
same,Potency,[12],0.59 µM (active)
Cc1ccccc1C(C(=O)NC1CCCCC1)N(C(=O)CNc1ccc(C#N)cc1)c1cccc(F)c1 (stereo not drawn),Potency,[4],inactive
same,Potency,[5],inactive
same,Potency,[15],inactive
same,Potency,[6],inactive
same,Potency,[7],inactive
same,outcome,[8],inactive
same,Potency,[12],inactive
same,Potency,[13],inactive
Cc1nc2c([nH]1)CCN(C(=O)c1ccc(NC(=O)c3ccccc3-c3ccccc3)cc1)c1ccccc1-2,Potency,[4],inactive
same,Potency,[5],inactive
same,Potency,[6],inactive
same,Potency,[7],inactive
same,outcome,[8],inactive
same,Potency,[10],inactive
same,Potency,[11],18.7 µM (active)
same,Potency,[12],inactive
CC(C)(O)CC(=O)NCCn1ccc2ncnc(Nc3ccc(Oc4cccc(C(F)(F)F)c4)c(Cl)c3)c21,Potency,[4],inactive
same,Potency,[5],inactive
same,Potency,[6],inactive
same,Potency,[7],inactive
same,outcome,[8],inactive
same,Potency,[9],26.4 µM (active)
same,Potency,[14],18.7 µM (active)
same,Potency,[10],1.87 µM (active)
same,Potency,[11],16.6 µM (active)
same,Potency,[13],5.9 µM (active)
CS(=O)(=O)c1ccc(C2=C(c3ccccc3)C(=O)OC2)cc1,Potency,[4],inactive
same,Potency,[5],inactive
same,Potency,[15],inactive
same,Potency,[6],inactive
same,outcome,[8],inactive
same,Potency,[10],inactive
same,Potency,[11],inactive
same,Potency,[16],inactive
same,Potency,[12],inactive
same,Potency,[13],inactive
Nc1ncnc2c1c(-c1cccc(OCc3ccccc3)c1)cn2C1CC(CN2CCC2)C1 (stereo not drawn),Potency,[4],inactive
same,Potency,[5],inactive
same,Potency,[6],inactive
same,Potency,[7],inactive
same,Potency,[9],16.6 µM (active)
same,Potency,[14],0.372 µM (active)
same,Potency,[11],14.8 µM (active)
same,Potency,[12],2.96 µM (active)
same,Potency,[13],2.96 µM (active)
CN(C)CCOc1cc(-c2cn[nH]c2)ccc1NC(=O)C1COc2ccccc2O1 (stereo not drawn),Potency,[4],inactive
same,Potency,[5],inactive
same,Potency,[6],inactive
same,Potency,[7],inactive
same,Potency,[12],inactive
same,Potency,[13],inactive
COc1nc(C)cnc1NS(=O)(=O)c1cccnc1-c1ccc(-c2nnco2)cc1,Potency,[4],inactive
same,Potency,[5],inactive
same,Potency,[15],inactive
same,Potency,[7],inactive
same,outcome,[8],inactive
same,Potency,[9],inactive
same,Potency,[10],inactive
same,Potency,[11],inactive
CCNC(=O)c1noc(-c2cc(C(C)C)c(O)cc2O)c1-c1ccc(CN2CCOCC2)cc1,Potency,[4],inactive
same,Potency,[5],inactive
same,Potency,[6],inactive
same,Potency,[7],inactive
same,outcome,[8],inactive
CCN1CCN(c2ccc(Nc3cc(N(C)C(=O)Nc4c(Cl)c(OC)cc(OC)c4Cl)ncn3)cc2)CC1,Potency,[4],inactive
same,Potency,[5],inactive
same,Potency,[15],inactive
same,Potency,[7],inactive
same,outcome,[8],inactive
same,Potency,[9],18.7 µM (active)
same,Potency,[14],0.0093 µM (active)
same,Potency,[11],inactive
same,Potency,[16],inactive
same,Potency,[13],inactive
CC1(COc2ccc3c(c2)ncn3-c2ccc3cccc(N4CCC(N)CC4)c3n2)COC1,Potency,[4],inactive
same,Potency,[5],inactive
same,Potency,[15],inactive
same,Potency,[6],inactive
same,Potency,[7],inactive
same,Potency,[9],1.48 µM (active)
same,Potency,[12],5.9 µM (active)
Nc1ccc(-c2ccc3ncc4ccc(=O)n(-c5cccc(C(F)(F)F)c5)c4c3c2)cn1,Potency,[4],inactive
same,Potency,[5],inactive
same,Potency,[6],inactive
same,Potency,[7],inactive
same,outcome,[8],inactive
same,Potency,[10],0.0187 µM (active)
Cc1ccc2c(c1)c1c(n2CCc2ccc(C)nc2)CCN(C)C1,Potency,[4],inactive
same,Potency,[5],inactive
same,Potency,[6],inactive
same,Potency,[7],inactive
same,Potency,[14],inactive
same,Potency,[10],inactive
same,Potency,[11],inactive
same,Potency,[12],inactive
same,Potency,[13],inactive
